Mtb FBA inh: inhibits M. tuberculosis FBA enzyme. P9WQA3. purified M. tuberculosis FBA, fluorescence read-out. inhibition, % at 1 µM. actives 2.3% (n = 360,000); in the data active = inhibition above about 27%
Target sequence (P9WQA3 whole entry, looked up): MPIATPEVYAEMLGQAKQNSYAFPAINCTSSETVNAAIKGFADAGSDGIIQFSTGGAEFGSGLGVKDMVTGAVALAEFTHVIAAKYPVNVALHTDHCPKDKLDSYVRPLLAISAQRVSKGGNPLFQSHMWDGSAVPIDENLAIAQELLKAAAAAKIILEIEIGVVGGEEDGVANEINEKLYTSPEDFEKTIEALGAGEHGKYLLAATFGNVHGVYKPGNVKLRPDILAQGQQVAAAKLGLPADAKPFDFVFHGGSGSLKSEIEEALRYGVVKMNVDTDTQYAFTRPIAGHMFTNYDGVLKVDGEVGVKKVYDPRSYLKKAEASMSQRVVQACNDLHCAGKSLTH
GDH-TPI counter: GDH-TPI coupled enzyme inhibition counter-screen; GDH-TPI coupled enzyme counterscreen, NADH absorbance; inhibition, % at 4.8 µM; actives 1.2% (n = 360,000); AID 588335; in the data active = inhibition above about 30%
PrP UTR inh: suppresses PrP 5' UTR mRNA reporter expression; actives 0.35% (n = 340,000); AID 488862; cell-based PrP 5' UTR mRNA reporter, plate reader; inhibition, % (concentration not given with the values); in the data active = inhibition above about 52%
PrPC surface inh: reduces human prion protein on the cell surface. P04156. cell surface PrPC, TR-FRET read-out. inhibition, % at 13.8 µM. actives 0.43% (n = 370,000); in the data active = inhibition above about 24%
Mtb hypoxia rep: reduces hypoxia-regulated biosensor signal in M. tuberculosis | fluorescence inhibition, % (test concentration not listed) | actives 0.1% (n = 300,000) | M. tuberculosis hypoxia-regulated fluorescent reporter, fluorescence; in the data active = fluorescence inhibition mostly above about 23%, no sharp cut-off; inactive = mostly below about 17%
Y pestis TopoI: inhibitors of Yersinia pestis topoisomerase I; Y. pestis Topo-I cleavage product accumulation, plate reader; activity, % at 10 µM; actives 0.064% (n = 360,000); AID 504884; in the data active = activity above about 50%, passing the limit was not always enough
A number is an active result; i = inactive; nt = not tested or not shown; + = active, no number. Most compounds without a hit are left out; they make up all but 3.8% or so of the library.

SMILES	Mtb FBA inh	GDH-TPI counter	PrP UTR inh	PrPC surface inh	Mtb hypoxia rep	Y pestis TopoI
CCOC(=O)CSC1=C(C#N)C(c2ccc(Cl)cc2)CC(=O)N1 (stereo unspecified)	i	i	i	i	i	i
O=[N+]([O-])c1ccc(O)c(C=Nc2ccc3nc(-c4ccccc4)[nH]c3c2)c1	+	i	i	i	i	i
CCOc1cc2oc(=O)c3c(c2cc1Cl)CCC3	i	i	i	i	i	i
CC1(Cc2ccc(Cl)c(Cl)c2)C(=O)Nc2ccc(S(=O)(=O)NC3CCCCC3)cc21 (stereo unspecified)	i	i	nt	i	nt	i
CCOc1ccc(Nc2nc3ccccc3n3cnnc23)cc1	i	32.5	i	i	i	i
O=C(CNS(=O)(=O)c1ccc([N+](=O)[O-])cc1)NN=Cc1ccc(O)cc1	nt	nt	nt	nt	i	nt
COc1cccc2c(SCC(=O)NN=Cc3ccccc3)cc(C)nc12	nt	nt	nt	nt	i	nt
OCCN=Cc1c(O)[nH]c2ccccc12	i	i	i	i	i	i
C#CCOCCOCCOCCNc1nc(N2CCN(C(=O)Cn3cc(CC(C)O)nn3)CC2)nc(N2CCN(C(=O)C(CCCCN)n3cc(CCC(=O)O)nn3)CC2)n1 (stereo unspecified)	nt	nt	nt	nt	i	nt
O=C(CCCCCn1c(=S)[nH]c2ccc(Br)cc2c1=O)NCC1CCCO1 (stereo unspecified)	i	i	i	i	i	i
COc1nc(NCCO)nc(Nc2ccc([N+](=O)[O-])cc2)n1	i	31	i	i	i	i
C#CCOCCOCCOCCNc1nc(N2CCOCC2)nc(N2CCN(C(=O)C(C(C)CC)n3cc(C(N)Cc4ccc(O)cc4)nn3)CC2)n1 (stereo unspecified)	nt	nt	nt	nt	i	nt
Cc1cc2nc(-c3cccnc3SCC(=O)NC(C)C)[nH]c2cc1C	i	i	i	i	i	i
COc1ccc2cc3cc(C(=O)NCC4COc5ccccc5O4)oc3nc2c1 (stereo unspecified)	152	i	i	i	nt	i
Oc1ccc(C=Nn2c(C3CCCCC3)n[nH]c2=S)c(O)c1	nt	nt	nt	nt	i	nt
CCC(=O)OC1(C(=O)CCl)C(C)CC2C3CCC4=CC(=O)C=C[C@]4(C)[C@@]3(F)C(O)C[C@@]21C (stereo partly specified)	nt	nt	nt	nt	i	nt
CNc1nc(N)c([N+](=O)[O-])c(Nc2ccccc2OC)n1	i	31.9	i	i	i	i
Cc1cc(C(=O)NN=Cc2cn(C)nc2C)c2ccccc2n1	nt	nt	nt	nt	i	nt
CCN(CC)C(=O)CSc1ncnc2sc(C)c(C)c12	i	i	i	i	nt	i
Cc1ccc(COn2c(-c3ccc(Cl)cc3)nc3ccc([N+](=O)[O-])cc32)cc1	i	i	i	i	i	i
NC1=NC(=O)/C(=C/c2cccs2)S1	i	31.8	i	i	i	i
Cc1cc2cc3c(=O)[nH]c(=O)[nH]c3nc2cc1C	nt	nt	nt	i	nt	nt
O=c1nc2scc(-c3ccccc3)n2c2ccccc12	i	35.8	i	i	i	i
COC(=O)C(C)Oc1ccc2c3c(c(=O)oc2c1)CCCCC3 (stereo unspecified)	146	i	i	i	i	i
COc1ccc(S(=O)(=O)NCc2cn3c(C)csc3n2)cc1F	i	i	i	i	i	i
SMILES	Mtb FBA inh	GDH-TPI counter	PrP UTR inh	PrPC surface inh	Mtb hypoxia rep	Y pestis TopoI
[N-]=[N+]=NC(CCN1CCC(O)CCC1=O)c1ccccc1 (stereo unspecified)	nt	nt	nt	nt	i	nt
COc1ccc(C(C)=NNC(=O)C(c2ccncc2)N2CCOCC2)cc1 (stereo unspecified)	nt	nt	nt	nt	i	nt
CN(C)c1ccc(C=NCCC2(O)CCOC(C)(C)C2)cc1 (stereo unspecified)	i	40	i	i	i	i
Cc1ccc(-c2cc(C(F)(F)F)c(C#N)c(=O)[nH]2)cc1	138.8	i	i	i	i	i
O=C(Nc1ccc(-c2nc3ccccc3o2)cc1)c1ccc2c(c1)OCO2	i	36	i	i	i	i
CC(C)CC1CN=C(Nc2ccccc2)N1CCC1CCCC1 (stereo unspecified)	nt	nt	nt	nt	i	nt
CC(=O)c1nn(-c2ccc(Cl)cc2)cc1C(=O)c1ccc(C)cc1	i	i	nt	i	47	i
Cc1nnc(SCC(=O)NNC(=O)COc2ccc(Br)cc2)n1C	i	i	i	i	31.5	i
O=C1C=C(c2ccc3ccccc3c2)CC(c2ccc(F)cc2)C1 (stereo unspecified)	nt	nt	nt	nt	i	nt
Nc1nnn(CC(=O)NN=Cc2cccc3ccccc23)n1	nt	nt	nt	nt	i	nt
CCCCCOC(=O)c1c(N)n(CCOC)c2nc3ccccc3nc12	+	i	i	i	i	i
Nc1[nH]nc2nc(-c3ccccc3)[nH]c(=O)c12	i	i	i	i	i	i
CN(C)CCCN(C(=O)/C=C/c1cccs1)c1nc2c(F)cccc2s1	i	37	i	i	i	i
COc1cccc2c1cc1c(=O)n(CC(=O)N3CCC(C)CC3)nc(C)n12	+	i	i	i	i	i
CCc1cc(C(=O)NN=Cc2ccc(O)cc2O)c2ccccc2n1	nt	nt	nt	nt	i	nt
O=C(CCCN1C(=O)/C(=C/c2cccs2)SC1=S)NNC(=O)c1cccnc1	i	33	i	i	i	i
CCCn1c2c(c(O)c(C(=O)Nc3ncccc3O)c1=O)CCCC2	i	34	i	i	i	i
CSc1ccccc1NC(=O)Nc1cccc(Cl)c1	i	i	i	i	i	i
CCN1C(=O)C2C(c3ccccc3)N3C(=O)N(c4cccc(F)c4)C(=O)[C@@]3(CC(C)C)C2C1=O (stereo partly specified)	nt	nt	nt	nt	i	nt
COc1ccccc1NCC(=O)NN=C(C)c1cccs1	nt	nt	nt	nt	i	nt
Cc1cc(N/N=C/c2ccc(O)c(C)c2O)nc(-c2ccccc2O)n1	i	32	i	i	nt	i
Cc1c(-c2ccc(C=NNC(=O)C(=O)Nc3ccccc3F)o2)cccc1[N+](=O)[O-]	nt	nt	nt	nt	i	nt
CCN1CCN(Cc2c(O)c(Cl)cc3c(C)cc(=O)oc23)CC1	+	i	i	i	i	i
CN(CCc1ccccc1)C(=O)c1cccc(NC(=O)Cc2cccc(NC(=O)C3CCCN(C(=O)C4CCCCC4)C3)c2)c1 (stereo unspecified)	i	i	i	i	i	i
CCOc1ccc(Cc2onc3c2C(=O)CCC3)cc1OCC	+	i	i	i	i	i
SMILES	Mtb FBA inh	GDH-TPI counter	PrP UTR inh	PrPC surface inh	Mtb hypoxia rep	Y pestis TopoI
Cc1ccnc2c1ccc1c(C)ccnc12	i	i	54.5	nt	nt	i
NCCCCC1NC(=O)c2cc([N+](=O)[O-])cc(F)c2NCCCCC(C(N)=O)NC(=O)CNC1=O (stereo unspecified)	nt	nt	nt	nt	i	nt
CSc1nc2ccc(NC(=O)c3ccco3)cc2s1	i	i	i	i	i	i
CN(C)c1ccc(C(=O)c2ccccc2C(=O)O)c(O)c1	i	41	i	i	nt	i
CCC(CC)C1=NN2C(=N)C(=Cc3cc(C)n(-c4cccc(C)c4)c3C)C(=O)N=C2S1	nt	nt	nt	nt	i	nt
O=C(N/N=C/c1ccc(Sc2ccccn2)o1)c1cc2ccccc2cc1O	i	51.2	i	nt	nt	i
Cc1c(/C=C(\CC(=O)O)c2nc3ccccc3s2)cc(C#N)n1C	i	42.6	i	i	i	i

Compound activity: PubChem BioAssay, several laboratories
